Hits are enriched below; roughly 3.8% of the tested compounds scored in any of these assays.
ATXN viability = reduces viability in counter-screen for ATXN expression inhibitors; AID 651635; S2 cells (HEK-293 line with an ATXN2-luciferase reporter) viability, CellTiter-Fluor protease fluorescence, 24 h; actives 0.49% (n = 400,000); Potency, µM (top dose mostly 56.7 µM), most hits filed as cytotoxic; also: nearly all actives have a fitted effect of over 40% in size
TGFb SMAD3 inh = inhibitors of TGF-b signaling; HepG2 CAGA-GFP TGF-b/SMAD3 reporter, GFP fluorescence, 18 h; TGF-beta stimulated, 500 pg/mL final; Potency, µM (doses to about 46.1 µM), for the others: at the highest dose activity, negative = inhibition, actives largely listed as inhibitors; actives 1.2% (n = 410,000); also: % is scaled to controls: 0 for no effect and ±100 for the full control effect; nearly all actives have a fitted effect of over 65% in size
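Per well, imaged GFP fluorescence of HEPG2 CAGA-GFP cells gives the signal; cells get compound, then TGF-beta (500 pg/mL final), 18 h at 37 degrees C; %Activity versus -TGF-beta and +DMSO controls.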
ATXN2 expr inh = inhibitors of ATXN2 expression. Potency, µM (titrated, usually from 57 µM), inactives show at the top dose activity change, negative = inhibition, actives largely listed as inhibitors. AID 1745845. actives 0.72% (n = 360,000). HEK-293 ATXN2-luciferase reporter, luminescence, 24 h; also: % is scaled to controls: 0 for no effect and ±100 for the full control effect; nearly all actives have a fitted effect of over 55% in size
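ATXN2-luciferase reporter cells (luciferase flanked by upstream and downstream ATXN2 gene portions) were treated 24 h at 37 °C with compounds at up to 57 uM. SteadyGlo luminescence gave expression; GF-AFC fluorescence gave viability.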
HT1080-NT tox = kills 2HG-producing HT-1080-NT fibrosarcoma cells; Potency, µM (series often up to 46.1 µM), inactives show at the top dose activity, negative = less viability, actives largely listed as cytotoxic; HT-1080-NT fibrosarcoma viability, CellTiter-Glo ATP luminescence, 48 h; actives 1.6% (n = 360,000);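 also: NT is the 2HG producing partner of a matched IDH1 knockdown line; 0% = DMSO-treated cells and -100% = media-only wells without cells; nearly all actives have a fitted effect of over 55% in size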
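Fibrosarcoma NT cells, 750 per well in 5% FBS RPMI, were exposed to compound for 48 hours. Viability: CellTiter-Glo luminescence.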
HepG2 viability = counter-screen for TGF-b inhibitors: cytotoxicity in HepG2 cells. actives 0.76% (n = 410,000). Potency, µM (doses to about 46.1 µM), for the others: top-dose activity change, negative = cytotoxicity, hits mostly cytotoxic. HepG2 CAGA-GFP viability, ATP luminescence, 18 h
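CellTiter-Glo luminescence gave cytotoxicity after 18 hours at 37 degrees C. The cells were HepG2 CAGA-GFP in 1% FBS DMEM, stimulated with 500 pg/mL TGF-beta after compound addition. %Activity was normalised to no-cell wells (complete cell-killing) and DMSO (no toxicity), and curves were fitted and classified.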
HT1080 IDH1KD tx = toxicity to HT-1080 IDH1 knockdown cells (counter line); Potency, µM (highest dose often 46.1 µM), for inactives: top-dose activity, negative = toxicity, actives largely listed as cytotoxic; actives 2% (n = 360,000); HT-1080 IDH1 knockdown viability, ATP luminescence, 48 h;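 also: 0% = DMSO wells and -100% = cell-free medium wells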
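IDH1KD HT-1080 cells, 750/well, RPMI + 5% FBS; compound pinned after 2 h settling; 48 h, 37 °C; CellTiter-Glo luminescence; % activity normalised to DMSO and no-cell wells; curves fitted, classed by r2 and efficacy.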
* = called active by the depositor; i = inactive; ? = inconclusive; / = no result shown; [ ] = another dose, or the depositor's remark. Calls follow the shape of the dose curve; as a rule, active = well fitted curve in the direction sought with a large enough effect; inconclusive = small, poorly fitted or top-dose-only effect, or another doubt; inactive = no such curve, though single readings can be large; an effect the other way counts as inactive or inconclusive. Potency is read from the fitted curve at half-maximal effect.

SMILES | ATXN viability | TGFb SMAD3 inh | ATXN2 expr inh | HT1080-NT tox | HepG2 viability | HT1080 IDH1KD tx
CCN(CCCNC(=O)CSc1cc(=O)n(CC)c2ccccc12)c1cccc(C)c1 | ? | ? | -13% | / | -39% | /
O=C(C[n+]1ccccc1Br)c1ccc(I)cc1 | / | 8% | / | / | 4% | /
Cc1ccc(N2C(=O)C(CC(=O)Nc3ccc(F)cc3)N(CCC3=CCCCC3)C2=O)cc1 (stereo not given) | ? | 13µM* | ? | / | -34% | /
Cc1ccccc1NC(=O)CSc1nccn1C | i | -5% | 8% | / | -7% | /
Cc1ccc(Cl)cc1N1CCN(CC(=O)Nc2ccc(CN3CCCCC3)cc2)CC1 | ? | 24% | -37% | 21µM* | -46% | 23µM*
O=C(CCN1C(=O)c2ccccc2Sc2ncccc21)Nc1ccc(F)cc1 | / | ? | / | / | -20% | /
CC1=C(C(=O)Nc2cc3cn[nH]c3cc2F)C(c2ccc(Cl)cc2F)N=C(c2ccnc(Cl)c2)N1 (stereo not given) | / | / | -1% | / | / | /
c1ccc2cnccc2c1 | / | -1% | / | / | 6% | /
COc1ccccc1NC(=O)c1nc(SCc2ccccc2F)ncc1Cl | / | 5% | / | / | 4% | /
O=C(OCCN1C(=O)c2cccc3c(N4CCOCC4)ccc(c23)C1=O)c1ccc(Cl)cc1Cl | / | 50% | -25% | 1.8µM* | 4% | 2.3µM*
CC(=O)N1c2ccc(S(=O)(=O)NCCC(=O)Nc3ccc(Br)c(C)c3)cc2CC1C (stereo not given) | ? | 11µM* | -35% | / | -30% | /
O=C(CSC1CS(=O)(=O)c2cc([N+](=O)[O-])ccc21)NNC(=O)c1ccc(Cl)cc1 (stereo not given) | i | 13µM* | -25% | -9% | -67% | 5%
CCN(CC)/[N+]([O-])=N/OCOC(=O)c1ccccc1OC(C)=O | / | -9% | / | / | 6% | /
CN1CCc2c(sc(NC(=O)c3ccc(S(=O)(=O)N4CCCCCC4)cc3)c2C(N)=O)C1 | / | -1% | ? | 23µM* | -20% | 21µM*
CNC(=O)c1c(NC(=O)C2=COCCO2)sc2c1CCN(C(=O)OC)C2 | i | -6% | 5% | -2% | 5% | 0%
CCCC(=O)N1CCN(c2ccc(NC(=O)c3ccc([N+](=O)[O-])o3)cc2)CC1 | i | ? | -16% | 13µM* | -90% | 6.5µM*
Cc1ccc(C(=O)Nc2nc3ccc(S(C)(=O)=O)cc3s2)o1 | i | -14% | 2% | 21µM* | -81% | ?
CCc1ccccc1N(C(=O)CNC(=O)c1ccco1)C(C(=O)NC1CCCC1)c1cccnc1 (stereo not given) | i | -10% | -14% | 19% | -1% | 28%
CC1CCN(CCCNC(=O)c2ccc3c(Cl)c4c(nc3c2)CCCC4)CC1 | ? | -5% | ? | ? | -10% | 21µM*
Cc1ccccc1Oc1ccccc1N | i | 2% | 8% | -1% | -1% | 8%
CCc1ccc(NCc2cc3cc(OC)c(OC)cc3n(CC(=O)Nc3cc(C)ccc3C)c2=O)cc1 | i | -3% | 9% | / | -29% | /
CCOc1ccc(NCc2cccn2-c2nnc(N3CCC(C(=O)NCCCN4CCCCC4CC)CC3)s2)cc1 (stereo not given) | / | -20% | / | -24% | 14µM* | -19%
Cc1ccc(CNc2nc(Cl)c(C#N)s2)cc1 | i | -3% | 26% | -22% | -4% | -17%
CCN(CC)CCNCC(O)(c1ccc(Cl)cc1)c1ccc(Cl)cc1 | i | ? | 1% | 21µM* | -52% | 21µM*
CCC(C)NC(=O)Nc1ccc(Br)cc1 (stereo not given) | i | -15% | 1% | -2% | -15% | 3%
Cc1ccccc1C(=O)NNC(=O)C(=O)N1CCCCC1 | i | 8% | 7% | -7% | 6% | -6%

Bioassay records as filed in PubChem BioAssay.
